± gives the standard deviation.

The assay concerns RAW-Dual (murine macrophage reporter line). The assay is described as follows: NF-kB reporter (SEAP) activity fold change vs agonist alone; higher = enhanced NF-kB activity. The following applies: modulator concentration 10 µM; agonist: CpG ODN 1826 0.5 ug/mL. The procedure, abridged:
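Overnight stimulation with a PRR agonist followed pre-incubation for 1 hour at 37 °C with compound at 10 μM final. This was done in RAW-Dual murine macrophage reporter cells seeded at 50 000 per well in 384-well plates. NF-κB (SEAP, QUANTI-Blue absorbance at 620 nm) and IRF (Lucia luciferase, QUANTI-Luc luminescence) were read from the supernatant. Each reporter's fold change relative to the mean agonist-only control on the same plate was averaged over replicate plates.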
In the case of `CCCCNCCCCOc1ccc(C)cc1C(C)(C)C`, the NF-kB reporter is 0.441 ± 0.12. For `Brc1ccc(-c2cc(-c3ccccc3)nc(N3CCOCC3)n2)cc1` the value was 0.81 ± 0.087; for `O=C(c1ccc(Cl)cc1)c1ccc(N2CCOCC2)c([N+](=O)[O-])c1`, 0.696 ± 0.061. For `CC1CCN(c2nccnc2Oc2ccc(C(=O)N3CCN(c4ccc(F)cc4)CC3)cc2)CC1` the value was 0.803 ± 0.071; for `Oc1c2c(nc3cc(-c4ccc(Br)cc4)nn13)CCS2`, 1.06 ± 0.084; for `Cc1nn2c(=O)c(Cc3ccccc3)c(C)[nH]c2c1-c1ccccc1`, 0.777 ± 0.068. To `CNCCC[C@]12CC[C@H](c3ccccc31)c1ccccc12` [Prestw-346] belongs 0.726 ± 0.082; to `CC(N)c1ccc(Nc2ncc3cc(-c4ccncc4)ccc3n2)cc1.Cl.Cl.Cl` (stereo not given), 0.419 ± 0.069; to `CCOc1ccc(S(=O)(=O)NC(C)(C)C)cc1C`, 0.972 ± 0.081. Turning to `Cc1oncc1C(=O)Nc1ccc(C(F)(F)F)cc1`, the NF-kB reporter amounted to 2.06 ± 0.4. For `O=C(O)c1ccccc1` the value was 1.07 ± 0.21. For `CC(C)(C)C(O)/C=C/c1ccc2c(c1)OCO2` (stereo not given) the value was 1.19 ± 0.066; for `COc1cccc(S(=O)(=O)NCc2sc(-c3ccccc3)nc2C)c1`, 1.26 ± 0.12; for `CCOC(=O)c1cc(-c2ccccc2)sc1NC(=O)C(C)(C)C`, 0.798 ± 0.068. To `CC(C)(O)C#Cc1ccccn1` belongs 0.931 ± 0.052; to `COc1ccc(CC(C)N2CCN(c3cccc(C)c3C)CC2)cc1OC` (stereo not given), 0.765 ± 0.064. Consider `C[C@]1(O)C[C@@H](c2nc(-c3ccc4ccc(-c5ccccc5)nc4c3)c3c(N)nccn32)C1`, for which the NF-kB reporter amounted to 0.797 ± 0.04. For `Cc1ccc(C2=NN3C(=N)C(=Cc4c[nH]c5ccccc45)C(=O)N=C3S2)cc1` the value was 0.997 ± 0.079.

`CN1CCN(C2=C(Cl)C(=O)N(c3cccc(Cl)c3)C2=O)CC1`: the NF-kB reporter turned out to be 1.09 ± 0.079. For `CC1CCc2nc(NC(=O)C3CCCN3S(C)(=O)=O)sc2C1` (stereo not given) the value was 0.812 ± 0.037. To `C=CCn1c(SCC(=O)NCCN2CCOCC2)nc2sc3c(c2c1=O)CCC3` belongs 0.99 ± 0.079; to `CC1(C)CC(NC(=O)c2cccnc2-c2nc3ccccc3s2)CC(C)(C)N1`, 0.747 ± 0.078. To `CC(C)(C)C(=O)NCc1cccnc1-c1cccnc1` belongs 0.968 ± 0.052; to `COc1cc2c(cc1OC)C(=S)NC1(CCCC1)C2`, 0.886 ± 0.33.

Turning to `COC(=O)c1ccccc1NC(=O)CCc1ccc(Oc2cc([N+](=O)[O-])cc([N+](=O)[O-])c2)cc1`, the NF-kB reporter was determined as 1.22 ± 0.11. Consider `CC(O)(CNC(=O)NCc1ccc(F)cc1)c1ccc(-c2ccccc2)cc1` (stereo not given), for which the NF-kB reporter stood at 0.998 ± 0.053. To `CCn1c2ccccc2c2cc(CNCCc3ccc(OC)cc3)ccc21` belongs 0.369 ± 0.048; to `CN(C)c1nc(CNS(C)(=O)=O)nc(N2CCCCC2)n1`, 1 ± 0.092; to `O=C(NCCC(CCO)c1ccccc1)c1cccc(Br)c1` (stereo not given), 0.731 ± 0.033. `CCn1c(C=Nn2cnnc2)nc2ccccc21`: the NF-kB reporter stood at 0.929 ± 0.11.

As to `COc1c(O)cc(O)cc1O`, the NF-kB reporter worked out at 1.03 ± 0.095. For `O=C(NN=Cc1c(O)ccc2ccccc12)c1ccncc1` the value was 2.37 ± 0.19; for `COc1cc(C=NN2C(=O)c3cccc4cccc(c34)C2=O)cc(Br)c1OC`, 1.02 ± 0.08. For `CC(=O)OCCN(CCOC(C)=O)c1c(C)[nH]c(=O)[nH]c1=O` the value was 0.864 ± 0.067.

With `CC(C)C(=O)c1c(C(C)C)nn2ccccc12`, the NF-kB reporter was 1.59 ± 0.12.

In the case of `Cn1c(=O)cc(N2CCC[C@@H](N)C2)n(Cc2cc(F)ccc2C#N)c1=O`, the NF-kB reporter turned out to be 0.989 ± 0.074. To `Cc1onc(-c2ccccc2)c1-c1ccc(S(N)(=O)=O)cc1` belongs 1.64 ± 0.26.

As to `CC(C)(C(=O)O)c1ccc(C(O)CCCN2CCC(C(O)(c3ccccc3)c3ccccc3)CC2)cc1.Cl` (stereo not given), the NF-kB reporter stood at 1.47 ± 0.22.

For the compound `COc1cccc(N2C(=O)CN(Cc3ccccc3)C3CS(=O)(=O)CC32)c1` (stereo not given), the NF-kB reporter stood at 1.43 ± 0.078.

On to `c1ccc(CCn2c(COc3ccccc3)nc3ccccc32)cc1`, for which the NF-kB reporter was determined as 1.01 ± 0.16.

(Values after the supplement of paper PMC10646978.)
